CHO-K1 Ca ag = counter-screen for M1 agonists: effect in parental CHO-K1 cells | 0.48% of 360,000 active | activation, % at 3 µM | Fluo-8 calcium fluorescence; scaled to maximal ATP response, vehicle zero; in the data active means activation above about 15%;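 further: untransfected CHO-K1 host cells lacking M1 receptor as counterscreen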
CHRM1 antagonist = human CHRM1 antagonism; P11229; CHO-K1 hM1, Fluo-8 calcium fluorescence, ACh EC80 antagonist; inhibition, % at 3 µM; 1.3% of 360,000 active;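 active means percent inhibition above its own plate's cutoff, namely the mean of that plate's compound wells plus 3 SD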;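 further: peak over basal fluorescence ratio during 140 s after agonist addition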
Target sequence (P11229 whole entry, looked up): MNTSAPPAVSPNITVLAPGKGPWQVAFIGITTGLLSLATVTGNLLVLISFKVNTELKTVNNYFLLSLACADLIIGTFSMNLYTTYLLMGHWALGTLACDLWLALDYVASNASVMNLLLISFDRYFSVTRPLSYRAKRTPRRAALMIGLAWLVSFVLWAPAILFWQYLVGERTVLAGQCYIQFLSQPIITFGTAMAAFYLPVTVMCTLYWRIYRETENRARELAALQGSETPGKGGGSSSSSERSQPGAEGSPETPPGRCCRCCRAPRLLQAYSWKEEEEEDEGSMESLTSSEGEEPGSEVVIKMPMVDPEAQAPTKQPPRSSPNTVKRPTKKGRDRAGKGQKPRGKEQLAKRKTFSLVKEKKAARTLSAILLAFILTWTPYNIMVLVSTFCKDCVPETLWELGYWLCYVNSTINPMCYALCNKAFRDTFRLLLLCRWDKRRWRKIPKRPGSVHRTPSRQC
CHO-K1 Ca PAM = counter-screen for M1 PAMs: effect in parental CHO-K1 cells. activation, % at 3 µM. 0.02% of 360,000 active. ATP EC20, Fluo-8 calcium fluorescence; 0% at ATP EC20, 100% at ATP max. AID 602247;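 active means activation above the run cutoff, the mean activation of all test compounds plus 3 SD, cut at about 40% in these data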;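 further: peak over basal fluorescence ratio in a 140 s read after ATP addition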
CHRM1 PAM = positive allosteric modulators of human M1 muscarinic receptor | 0.088% of 360,000 active | activation, % at 3 µM | AID 588819 | CHO-K1 hM1, Fluo-8 calcium fluorescence, ACh EC20; 0% = ACh EC20, 100% = maximal ACh; in the data active means activation above about 19%, passing the limit was not always enough
CHRM1 agonist = agonists of human M1 muscarinic receptor; P11229; CHO-K1 hM1, Fluo-8 calcium fluorescence, agonist mode; 0% DMSO, 100% acetylcholine EC100; activation, % at 3 µM; 0.33% of 360,000 active; AID 588814;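 active means activation above the run's mean compound activation plus 3 SD, cut at about 16% in these data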;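 further: peak over basal fluorescence ratio within a 140 s kinetic read after compound addition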
CHO-K1 Ca antag = nonselective inhibitor or artifact in parental CHO-K1 cells; ATP-induced calcium, Fluo-8 fluorescence; inhibition, % at 3 µM; 0.6% of 360,000 active;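 active means inhibition above a per-plate cutoff, the plate's mean sample inhibition plus 3 SD, cut at about 24% in these data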
Numbers stand for hits; n = inactive. Hits are enriched below; roughly 2.4% of the tested compounds scored in any of these assays.

SMILES | CHO-K1 Ca ag | CHRM1 antagonist | CHO-K1 Ca PAM | CHRM1 PAM | CHRM1 agonist | CHO-K1 Ca antag
C[C@@H]1CCCCO[C@@H](CN(C)S(=O)(=O)c2cn(C)cn2)[C@@H](C)CN([C@H](C)CO)C(=O)c2cc(N(C)C)ccc2O1 | n | n | n | n | n | n
Fc1ccc(CNc2ncnc3cc(Cl)ccc23)cc1 | 16.0 | n | n | n | n | n
NC(COCc1ccccc1)c1csc(Nc2cc(NCCCO)ncn2)n1 (stereo not given) | n | n | n | n | n | n
Cc1cccnc1C(NC(=O)C1CCN(Cc2ccc3ccccc3n2)CC1)c1ccc(Cl)cc1 (stereo not given) | n | 31 | n | n | n | n
CCOC(=O)NC(=O)/C(C#N)=C/c1ccc(N(C)C)cc1 | n | n | n | n | n | n
CC(C)(C)OC(=O)NCc1ccc(CNC(=O)c2[nH]cnc2C(=O)NCC(=O)OCc2ccccc2)cc1 | n | 44 | n | n | n | n
CCc1ccc(-c2nc(CS(=O)CC(=O)NCCCN3CCOCC3)c(C)o2)cc1 (stereo not given) | n | n | n | n | n | n
CC(=O)c1ccc(OCCCC(=O)OCC(=O)N2CCN(S(=O)(=O)c3ccc(C)cc3C)CC2)cc1 | 17.8 | 28.8 | n | n | n | n
CN(CC(=O)Nc1c(Cl)cccc1Cl)C(=O)Cc1cccs1 | n | n | n | n | n | n
O=[N+]([O-])/C(C(=C(Cl)Cl)N1CCN(Cc2ccccc2)CC1)=C1\NCCN1Cc1ccc(Cl)nc1 | n | 42.9 | n | n | n | n
C[C@@H]1CN([C@@H](C)CO)C(=O)CCCn2nncc2CO[C@H]1CN(C)C(=O)Nc1ccc(-c2cccs2)cc1 | n | n | n | n | n | n
Cc1ccc(S(=O)(=O)N2CCCC2CNC(=O)C(=O)NCc2ccc3c(c2)OCO3)cc1 (stereo not given) | n | n | n | n | n | n
FC(F)(F)c1ccc(Nc2nnnc3ccccc23)cc1 | n | n | n | n | n | n
O=C(NP(=O)(N1CCCC1)N1CCCC1)C1=C(N2CCOCC2)/C(=C/c2cccc([N+](=O)[O-])c2)CC1 | 17 | n | n | n | n | n
CCN(CC)CCNC(=O)c1ccc(NC(=O)c2cccc(S(=O)(=O)N3CCc4ccccc43)c2)cc1 | n | 100 | n | n | n | n
COc1ccccc1N(C)S(=O)(=O)c1ccc(C(=O)Nc2ccc(C(N)=O)cc2)cc1 | n | n | n | n | n | n
COc1ccc2c(c1)OC[C@H]1[C@H]2N2C(=O)c3cc(F)ccc3NC(=O)[C@@]2(C)[C@H]1c1ccccc1 | n | 83 | n | n | n | n
CCN(CC)CCN1C(=O)c2ccccc2NC1c1ccc(F)cc1 (stereo not given) | n | n | n | n | n | n
Cc1cc2c(sc3ccccc32)c(C)n1 | n | n | n | n | n | n
CC(=O)C1CCC2C3CCC4=CC(=O)CCC4(C)C3C(O)CC12C (stereo not given) | n | n | n | n | n | n
CC(C)(C)N(Cc1ccccc1)C(=O)c1ccc(Cl)cc1[N+](=O)[O-] | n | 39 | n | n | n | n
O=C(/C=C/c1ccccc1)CC(O)(c1ccccc1)C(F)(F)C(F)F (stereo not given) | 17 | 38 | n | n | n | n
COc1ccc(CCN2C(=O)CS/C2=N\NC(=O)c2cccs2)cc1OC | 17.6 | n | n | n | n | n
Cc1cccc(OCCCCCn2ccnc2)c1 | n | n | n | n | 17.0 | n
C[C@@H](CN1C2=NC[C@H](Cc3ccc(O)cc3)N2C[C@H]1Cc1ccc(O)cc1)NC(=O)CCC1CCCCC1 | n | n | n | n | n | n
SMILES | CHO-K1 Ca ag | CHRM1 antagonist | CHO-K1 Ca PAM | CHRM1 PAM | CHRM1 agonist | CHO-K1 Ca antag
COc1ccc(/C=C/CN2CCN(CC(C)C)C(CCO)C2)cc1 (stereo not given) | n | 27.9 | n | n | n | n
Cc1coc2c(C)c3oc(=O)c(CCC(=O)NCc4ccccn4)c(C)c3cc12 | n | n | n | n | n | n
COc1cc(C(C)=O)ccc1OCCN1CCC(Cc2ccccc2)CC1 | n | 45 | n | n | n | n
COCCNC(=O)c1ccc(N2CC3CC(C2)c2cccc(=O)n2C3)c(NC(=O)c2c(F)cccc2F)c1 (stereo not given) | n | n | n | n | n | n
CC(Nc1ncnc2sccc12)c1ccccc1 (stereo not given) | 16 | n | n | n | n | n
O=C(CSc1nc(C(F)(F)F)cc(=O)[nH]1)N1CCCC1 | n | n | n | n | n | n
CCC(=O)c1ccccc1OCCCN1CCC(Cc2ccccc2)CC1 | n | 92 | n | n | n | n
COc1ccc(CCC(=O)NCCS(=O)(=O)N2CCN(c3ccc(OC)cc3)CC2)cc1 | 15.2 | n | n | n | n | n
N#Cc1ccccc1S(=O)(=O)N1CCN(C(=O)[C@H](Cc2ccccc2)NC(=O)c2ccco2)CC1 | n | n | n | n | n | n

Source: PubChem BioAssay (The Scripps Research Institute Molecular Screening Center)
